Drawing on PubChem BioAssay AID731 (The Scripps Research Institute Molecular Screening Center, 2007), this text covers activation for 62 compounds.

Structures are written as SMILES. Screen size: about 200,000 compounds; about 520 (0.26%) were called active. Shown is part of a subset that was picked to be rich in actives. Unmarked numbers belong to inactive results. Rule as the data show it: active = activation above about 23%; inactive = the rest.

In the assay the target is Peroxisome proliferator-activated receptor gamma (Homo sapiens) (UniProt P37231). Nature of the assay: enhancers of SRC-3 binding to PPARgamma – biochemical, primary screen (AID 731).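 Also: 0% = DMSO and 100% = reference agonist.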 The conditions noted are these: biochemical PPARgamma/SRC-3 coactivator recruitment assay; at 8 µM; hits give high values.
Peroxisome proliferator-activated receptor gamma (Homo sapiens), sequence (P37231 whole entry, looked up): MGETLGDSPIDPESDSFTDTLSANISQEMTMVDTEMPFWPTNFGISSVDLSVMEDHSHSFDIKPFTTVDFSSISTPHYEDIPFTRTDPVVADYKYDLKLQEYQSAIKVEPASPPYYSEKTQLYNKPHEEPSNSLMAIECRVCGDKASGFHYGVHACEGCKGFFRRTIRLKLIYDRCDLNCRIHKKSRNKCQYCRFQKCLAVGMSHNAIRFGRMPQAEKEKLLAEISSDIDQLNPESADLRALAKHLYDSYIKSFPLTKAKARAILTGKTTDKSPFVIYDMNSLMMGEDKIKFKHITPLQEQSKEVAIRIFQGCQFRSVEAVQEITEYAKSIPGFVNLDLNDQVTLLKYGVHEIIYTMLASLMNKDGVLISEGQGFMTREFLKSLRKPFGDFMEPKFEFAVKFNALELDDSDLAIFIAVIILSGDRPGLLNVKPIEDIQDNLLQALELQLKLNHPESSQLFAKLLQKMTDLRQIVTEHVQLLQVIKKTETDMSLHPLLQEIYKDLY
For `CN1CCC(OC(=O)COc2ccc(Cl)cc2Cl)CC1`, the activation was -2.65%. With `O=C(CSc1c2c(nc3ccc(Cl)cc13)CCCC2)NCc1ccco1`, the activation was 31.6% (active).

In the case of `O=C(/C=C/Nc1ccccc1OC(F)(F)F)C(F)(F)F`, the activation is 1.89%. With `Cc1nc2ccccc2cc1OCc1ccc(F)cc1` the figure was 4.08%. As for `Cn1c(C(=O)OC(C(=O)NC2CCCCC2)c2ccccn2)cc2sccc21` (configuration not stated), the activation was 0.71%.

As to `CCc1nnc(NS(=O)(=O)c2ccc(NC(=S)NC(=O)c3cccs3)cc2)s1`, the activation was 2.44%. With `Cc1cc(O)c(NC(=O)c2ccc(C)c([N+](=O)[O-])c2)cc1C` the figure was -0.67%. With `Cc1nc(SCC(=O)N2CC(=O)Nc3ccccc32)c2c(C)c(C)sc2n1` the figure was 7.47%; with `COCCNC(=O)CCCn1c(=O)c2ccccc2n(Cc2cccc([N+](=O)[O-])c2)c1=O`, 2.44%. Turning to `Cc1cccc(OCc2ccc(C(=O)Nc3ccc(F)cc3)cc2)c1`, the activation is -4.26%. With `CC(=O)NS(=O)(=O)c1ccc(NC(=O)C2C3C=CC(C3)C2C(=O)O)cc1` (configuration not stated) the figure was 0.92%; with `CCN(CC)CCCNC(=O)CCc1ccccc1`, 4%; with `O=C(C1=C[C@H](c2ccc(C(F)(F)F)cc2)C[C@H](OCc2ccc(CO)cc2)O1)N1CCN(Cc2ccccc2)CC1`, 5.31%. Turning to `O=C(COC(=O)/C(=C/c1cccs1)c1cccs1)NCc1ccccc1Cl`, the activation was 3.76%. With `COc1cccc(NC(=O)c2ccc(S(=O)(=O)N(C)C)cc2)c1` the figure was -1.26%; with `[O-][n+]1onc2c1CCc1[nH]c(-c3ccccc3)nc1-2`, 0.76%. For `COc1ccc(/C=N/Nc2ncnc3sc4c(c23)CCCC4)cc1O` the value was -0.73%; for `CCOC(=O)c1c(C)nc2c(c1C)c(=O)oc1ccccc12`, 15.5%. `CNC(=S)N1N=C(c2ccccc2)CC1c1ccc(Br)cc1` (configuration not stated): the activation was 34.4% (active).

In the case of `CC1c2nc3ccccc3n2C(CC(=O)NCCCN2CCOCC2)C(=O)N1Cc1ccccc1` (configuration not stated), the activation was -3.13%.

As to `O=C(O)CCCCOn1ccnc1`, the activation is -4.37%. With `O=C(NCc1cccs1)C1CCN(S(=O)(=O)c2ccc(Cl)cc2)CC1` the figure was 0.55%; with `CC(=O)N/N=C(\C)c1ccc(Br)cc1Br`, -1.47%; with `CCCCCOc1ccc(/C=C/C(=O)NCCc2nc3ccccc3[nH]2)cc1OC`, 0.87%. With `Cc1ccc(NC(=O)c2sc3nc(N)c(C#N)cc3c2N)cc1` the figure was 1.84%; with `CCCOc1ccc(N/C=C/C(=O)C(C)(C)C)cc1`, 0.22%; with `Cc1nc2ccccn2c1C(=O)NN=C1CCN(C)CC1`, -4.87%.

Take `Cc1ccc(C2C3=C(Nc4[nH]n(-c5ccccc5)c(=O)c42)c2ccccc2C3=O)cc1` (configuration not stated): the activation is 1.23%. Turning to `Cc1ccc(N2C(=O)C3C(c4ccccc4)(C2=O)C3(c2ccccc2)c2ccccc2)cc1` (configuration not stated), the activation is -5.3%. Consider `CCC(C)N(C)C1CCN(C(=S)Nc2ccc(OC)cc2)CC1` (configuration not stated), for which the activation is -0.62%. With `Cc1cccc(NC(=O)c2cc([N+](=O)[O-])ccc2N2CCN(C)CC2)c1` the figure was 4.61%; with `COc1ccc2c(Cl)c(C(=O)NCc3ccco3)sc2c1`, -2.31%. In the case of `NS(=O)(=O)c1ccc(NC(=O)COC(=O)CCc2c[nH]c3ccccc23)cc1`, the activation was 1.02%. `CCOC(=O)C1CCN(C(=O)Cn2cc(C#N)c3ccccc32)CC1`: the activation is 13.8%.

On to `NS(=O)(=O)c1cc(C(=O)NCCOc2ccccc2)c(Cl)cc1Cl`, for which the activation is -1.64%. With `CCN(CCCNC(=O)CSc1cc(=O)n(C)c2cc(Cl)ccc12)Cc1ccccc1` the figure was 42.4% (active). Consider `Cc1cc(C)cc(C(=O)N(CCc2ccccc2)C2=CC3CCC(C2)N3C)c1` (configuration not stated), for which the activation is 0.55%. For `O=S(=O)(c1ccc(F)cc1)N1CCN(C(=S)NC2CCCC2)CC1` the value was 1.45%; for `O=C(OCc1cc(Cl)ccc1OC(F)F)c1cccnc1`, 0.24%. With `CCOC(=O)c1sc(-c2cccc([N+](=O)[O-])c2)cc1N` the figure was 10%; with `Cc1cc(=O)oc(C)c1C(=O)NCCN(C)Cc1ccccc1`, 1.75%. For `COc1cc(NS(=O)(=O)c2ccc(NC(=O)c3ccc(S(=O)(=O)N4CCCCC4)cc3)cc2)ncn1` the value was -0.22%; for `CN(C)c1ccc(C(=S)N2CCN(C(=S)Nc3ccc(Cl)cc3)CC2)cc1`, 2.08%; for `O=C(NCc1nnc(SCC(=O)N2CCC(Cc3ccccc3)CC2)o1)c1ccco1`, -1.46%.

Consider `CC(=O)c1ccc(-n2nnnc2SCC(=O)N2CCN(C(=O)c3ccco3)CC2)cc1`, for which the activation was 0.9%. For `Cc1ccccc1-c1n[nH]c(=S)n1C` the value was 2.22%. With `COc1cccc(-n2c(=S)sc3c(=O)n(-c4ccccc4OC)c(SCC4OCCO4)nc32)c1` the figure was -1.02%; with `Fc1ccc(COc2cccc(-c3n[nH]c(=S)o3)c2)cc1`, 29.3% (active); with `CC(C)C(c1nnnn1C(C)(C)C)N1CCN(Cc2cccnc2)CC1` (configuration not stated), 4.42%. With `CCc1nnc(NS(=O)(=O)c2ccc(NS(=O)(=O)c3ccccc3)cc2)s1` the figure was -4.6%. Consider `COc1ccc(-c2nnc3ccc(SCc4ccccc4)nn23)cc1`, for which the activation is 3.96%. For `CN1CCN(c2ccc(S(=O)(=O)Nc3ccccc3)cc2[N+](=O)[O-])CC1` the value was 8.11%; for `COc1ccc(-n2nc3c(c2NC(=O)c2ccc(N4C(=O)CCC4=O)cc2)CSC3)cc1`, 2.03%; for `O=C(Cc1ccccc1)NNS(=O)(=O)c1ccc([N+](=O)[O-])cc1`, 1.7%. For `CC(C)Cn1c(N2CCN(C(=O)/C=C/c3ccccc3)CC2)nc2ccccc21` the value was 9.26%; for `CCN(/N=C/c1ccc(N(C)C)cc1)c1nc2ccccc2[nH]1`, 16.6%; for `COc1cccc(NC(=O)CN(C)CC(=O)Nc2ccc3c(c2)CCC3)c1`, 0.47%. With `COc1ccc(C(CC(=O)Nc2ccc(C)cc2)NC(=O)C(F)(F)F)cc1` (configuration not stated) the figure was 1.26%; with `CCn1c(C(C)C)n[nH]c1=S`, 1.32%. Consider `COc1ccc(C2CC(c3ccccc3)=NN2C(=O)COC(=O)COc2ccccc2)cc1` (configuration not stated), for which the activation was -0.96%. As for `O=C(CSc1nc2cccnc2n1Cc1ccccc1)N1CCc2ccccc21`, the activation is -2.44%.

As to `O=C(O)COc1ccc(/C=N/O)cc1Br`, the activation is 3.92%.
